The supplement of paper PMC6897291

Columns and labels:
[1] = tested on: U-2932; assay: growth inhibition by drug alone (1 - RLU/untreated control) (fraction); higher = stronger inhibition; details: 177Lu-lilotomab satetraxetan 0 ug/ml
In short: (§1)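 Growth inhibition was calculated from RealTime-Glo RLU against untreated no-drug wells. Values equal 1 − RLU/mean of 48 untreated no-drug wells per plate, read daily from day 3 after 1 h at 37°C. RIVA and U-2932 cells, with or without 18 h pretreatment by a radiolabelled anti-CD37 antibody conjugate (~600 MBq/mg; 0.5 µg/ml RIVA, 1 µg/ml U-2932), were washed and plated at 3,000 cells/well on compound-printed plates at 10/100 nM (RIVA) or 10/1,000 nM (U-2932).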

[2] = tested on: RIVA; assay: as above; details: 177Lu-lilotomab satetraxetan 0 ug/ml
In short: as §1

[3] = tested on: U-2932; assay: growth inhibition by drug plus 177Lu-lilotomab satetraxetan (1 - RLU/untreated control) (fraction); higher = stronger inhibition; details: 177Lu-lilotomab satetraxetan 1 ug/ml
In short: as §1

[4] = tested on: RIVA; assay: as above; details: 177Lu-lilotomab satetraxetan 0.5 ug/ml
In short: as §1

| Structure (SMILES) | growth inhibition by drug alone ([1]; 10 nM, time (day): 3) | growth inhibition by drug alone ([1]; 10 nM, time (day): 4) | growth inhibition by drug alone ([1]; 10 nM, time (day): 5) | growth inhibition by drug alone ([1]; 10 nM, time (day): 6) | growth inhibition by drug alone ([1]; 1000 nM, time (day): 3) | growth inhibition by drug alone ([1]; 1000 nM, time (day): 4) | growth inhibition by drug alone ([1]; 1000 nM, time (day): 5) | growth inhibition by drug alone ([1]; 1000 nM, time (day): 6) | growth inhibition by drug alone ([2]; 10 nM, time (day): 3) | growth inhibition by drug alone ([2]; 10 nM, time (day): 4) | growth inhibition by drug alone ([2]; 10 nM, time (day): 5) | growth inhibition by drug alone ([2]; 10 nM, time (day): 6) | growth inhibition by drug alone ([2]; 100 nM, time (day): 3) | growth inhibition by drug alone ([2]; 100 nM, time (day): 4) | growth inhibition by drug alone ([2]; 100 nM, time (day): 5) | growth inhibition by drug alone ([2]; 100 nM, time (day): 6) | growth inhibition by drug plus 177Lu-lilotomab satetraxetan ([3]; 10 nM, time (day): 3) | growth inhibition by drug plus 177Lu-lilotomab satetraxetan ([3]; 10 nM, time (day): 4) | growth inhibition by drug plus 177Lu-lilotomab satetraxetan ([3]; 10 nM, time (day): 5) | growth inhibition by drug plus 177Lu-lilotomab satetraxetan ([3]; 10 nM, time (day): 6) | growth inhibition by drug plus 177Lu-lilotomab satetraxetan ([3]; 1000 nM, time (day): 3) | growth inhibition by drug plus 177Lu-lilotomab satetraxetan ([3]; 1000 nM, time (day): 4) | growth inhibition by drug plus 177Lu-lilotomab satetraxetan ([3]; 1000 nM, time (day): 5) | growth inhibition by drug plus 177Lu-lilotomab satetraxetan ([3]; 1000 nM, time (day): 6) | growth inhibition by drug plus 177Lu-lilotomab satetraxetan ([4]; 10 nM, time (day): 3) | growth inhibition by drug plus 177Lu-lilotomab satetraxetan ([4]; 10 nM, time (day): 4) | growth inhibition by drug plus 177Lu-lilotomab satetraxetan ([4]; 10 nM, time (day): 5) | growth inhibition by drug plus 177Lu-lilotomab satetraxetan ([4]; 10 nM, time (day): 6) | growth inhibition by drug plus 177Lu-lilotomab satetraxetan ([4]; 100 nM, time (day): 3) | growth inhibition by drug plus 177Lu-lilotomab satetraxetan ([4]; 100 nM, time (day): 4) | growth inhibition by drug plus 177Lu-lilotomab satetraxetan ([4]; 100 nM, time (day): 5) | growth inhibition by drug plus 177Lu-lilotomab satetraxetan ([4]; 100 nM, time (day): 6) |
| --- | --- | --- | --- | --- | --- | --- | --- | --- | --- | --- | --- | --- | --- | --- | --- | --- | --- | --- | --- | --- | --- | --- | --- | --- | --- | --- | --- | --- | --- | --- | --- | --- |
| Nc1nc(N)c(N=O)c(OCC2CCCCC2)n1 | -0.102 | -0.0718 | -0.059 | 0.0483 | -0.102 | -0.0762 | -0.0902 | -0.132 | -0.226 | -0.243 | -0.283 | -0.504 | -0.331 | -0.36 | -0.322 | -0.473 | -0.0542 | -0.0355 | -0.000656 | 0.134 | -0.0976 | -0.0168 | 0.00555 | 0.0733 | 0.229 | 0.419 | 0.456 | 0.476 | 0.322 | 0.426 | 0.43 | 0.399 |
| O=c1cc(N2CCOCC2)oc2c(-c3ccccc3)cccc12 | 0.0578 | 0.0496 | -0.0145 | -0.0318 | 0.0577 | 0.0696 | 0.0149 | -0.0509 | 0.12 | 0.0305 | -0.0125 | -0.181 | 0.0387 | 0.0134 | -0.0363 | -0.116 | 0.00353 | 0.0372 | 0.0314 | 0.0726 | 0.0169 | 0.0857 | 0.0428 | 0.0454 | 0.442 | 0.529 | 0.563 | 0.58 | 0.423 | 0.463 | 0.473 | 0.446 |
| CCOc1cc(C(=O)Nc2ccc(Cl)c(-c3nc4ccccc4[nH]3)c2)cc(OCC)c1OCC | -0.0835 | 0.00922 | -0.0921 | -0.101 | 0.0527 | 0.106 | 0.057 | 0.0205 | 0.0892 | 0.061 | 0.00986 | -0.126 | 0.409 | 0.248 | 0.22 | 0.167 | -0.0124 | 0.0291 | 0.0337 | 0.147 | 0.147 | 0.267 | 0.28 | 0.362 | 0.452 | 0.548 | 0.564 | 0.568 | 0.625 | 0.648 | 0.668 | 0.654 |
| O=C(Cc1ccc(-c2ccc(OCCN3CCOCC3)cc2)cn1)NCc1ccccc1 | 0.144 | 0.134 | 0.0891 | 0.0449 | 0.964 | 0.971 | 0.975 | 0.978 | 0.0653 | 0.0193 | -0.0159 | -0.201 | 0.766 | 0.708 | 0.676 | 0.605 | 0.0847 | 0.112 | 0.111 | 0.18 | 0.968 | 0.977 | 0.981 | 0.983 | 0.466 | 0.544 | 0.565 | 0.575 | 0.833 | 0.839 | 0.863 | 0.881 |
| COc1cc2ncnc(-n3nc(-c4ccccn4)nc3N)c2cc1OC | 0.133 | 0.114 | 0.0839 | 0.0512 | 0.057 | 0.0631 | 0.00213 | -0.164 | -0.00526 | 0.0304 | -0.00529 | -0.18 | -0.0276 | -0.0495 | -0.074 | -0.143 | 0.0575 | 0.105 | 0.1 | 0.113 | -0.00115 | 0.0649 | 0.0622 | 0.0772 | 0.485 | 0.573 | 0.58 | 0.588 | 0.535 | 0.578 | 0.579 | 0.559 |
| Cc1nc(N)sc1-c1ccnc(Nc2ccc(N3CCOCC3)cc2)n1 | 0.00864 | -0.0087 | -0.0373 | -0.101 | 0.0735 | 0.00717 | 0.0172 | 0.253 | -0.0458 | -0.131 | -0.156 | -0.327 | -0.0826 | -0.139 | -0.133 | -0.233 | -0.0148 | 0.00212 | 0.025 | 0.0655 | 0.0555 | 0.0326 | 0.0942 | 0.374 | 0.375 | 0.481 | 0.505 | 0.525 | 0.398 | 0.486 | 0.498 | 0.487 |
| CN[C@@H](C)C(=O)N[C@H]1CN(C(=O)CC(C)C)CC[C@H]2CC[C@@H](C(=O)NC(c3ccccc3)c3ccccc3)N2C1=O | 0.0554 | 0.0151 | -0.0459 | -0.197 | -0.059 | -0.0374 | -0.0798 | -0.0575 | 0.00534 | -0.116 | -0.171 | -0.417 | -0.168 | -0.227 | -0.25 | -0.406 | -0.0234 | -0.00591 | 0.0157 | 0.0545 | -0.0193 | 0.0475 | 0.055 | 0.159 | 0.456 | 0.56 | 0.581 | 0.599 | 0.456 | 0.551 | 0.567 | 0.544 |
| CC(=O)O[C@]1(C(C)=O)CC[C@H]2[C@@H]3C[C@H](C)C4=CC(=O)CC[C@]4(C)[C@H]3CC[C@@]21C [Medroxyprogesterone acetate] | 0.141 | 0.111 | 0.0166 | -0.207 | 0.107 | 0.162 | 0.15 | 0.056 | -0.0698 | -0.099 | -0.346 | -0.679 | -0.507 | -0.273 | -0.35 | -0.619 | 0.0781 | 0.0764 | 0.144 | 0.108 | 0.102 | 0.176 | 0.224 | 0.336 | 0.422 | 0.555 | 0.543 | 0.565 | 0.235 | 0.389 | – | – |
